PubChem BioAssay (NCATS)
Records with an inconclusive call do not appear. Activity calls are given as the source filed them. The call rests on the fitted dose curve; in most records, active means well fitted curve in the direction sought with a large enough effect; inconclusive means small, poorly fitted or top-dose-only effect, or another doubt; inactive means no such curve, though single readings can be large; an effect the other way counts as inactive or inconclusive.

Key:
[1] = Cellular Toxicity (caspase-3) Renal Proximal Tubule (AID 667);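 further: cells exposed to compound for 16 hours at 37 °C before detection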
Summary of the method: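 Caspase 3/7 activation measured by luminescent aminoluciferin release in primary rat proximal tubule cells after 16 hr compound exposure at 37 °C. AC50 from Hill-fitted concentration-response, scaled between DMSO and 10 uM staurosporine.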

[2] = Cell Viability - LYMP2-001 (AID 921); further: series mostly up to about 92 µM; nearly all actives have a fitted effect of over 70% in size
Summary of the method: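 Cellular ATP loss read by luciferase luminescence after 24 h compound exposure at 37 C in complete medium. LYMP2-001 lymphoblastoid cells, 2500/well; qHTS concentration-response data fitted with Hill equation for AC50.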

[3] = MultiTox-Fluor Cytotoxicity Assay - LYMP1-001 - Dead Cells (AID 946)
Summary of the method: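 AC50 from Hill fit of concentration-response; data normalized to DMSO (basal) and 15 uM tetraoctylammonium bromide (100%). LYMP1-001 lymphoblastoid cells, 2500/well, 16 hr compound at 37 C; dead-cell protease fluorescence, Ex/Em 485/520.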

[4] = MultiTox-Fluor Cytotoxicity Assay - LYMP1-001 - Live Cells (AID 947)
[5] = Cell Viability - LYMP1-002 - Assay at 16 hr (AID 948)
Summary of the method: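 ATP luminescence (CellTiter-Glo) was measured after 16 hr compound exposure at 37 C of 2500 lymphoblastoid LYMP1-002 cells per well. Concentration-response curves were fitted with the Hill equation to give AC50.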

[6] = MultiTox-Fluor Cytotoxicity Assay - LYMP1-002 - Live Cells (AID 955);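 further: cells exposed to compound for 16 hours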
Summary of the method: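 In this qHTS viability format, lymphoblastoid cells (LYMP1-002, human) received compound for 16 hr at 37 C. Fluorogenic GF-AFC cleavage by viable cells was detected at 405/510 nm after 1 h at room temperature.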

[7] = MultiTox-Fluor Cytotoxicity Assay - LYMP1-002 - Dead Cells (AID 960); further: nearly all actives have a fitted effect of over 60% in size
Summary of the method: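 Concentration-dependent increases in membrane-leaked protease activity are quantified in LYMP1-002 cells after 16 hr treatment; values are normalized against DMSO and tetraoctylammonium bromide (15 uM) controls and AC50 derived by Hill modeling.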

[8] = MultiTox-Fluor Cytotoxicity Assay - LYMP1-003 - Dead Cells (AID 961); further: nearly all actives have a fitted effect of over 70% in size
Summary of the method: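 Human lymphoblastoid LYMP1-003 cells (2500/well) were treated with compounds for 16 hr at 37 C in complete medium. Dead-cell protease release was read by bis-AAF-R110 fluorescence (Ex/Em 485/520). AC50 came from Hill fits, normalized to DMSO and 15 uM tetraoctylammonium bromide.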

[9] = MultiTox-Fluor Cytotoxicity Assay - LYMP1-003 - Live Cells (AID 962);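 further: cells exposed to compound for 16 hours at 37 °C; cytotoxic hits lower the live-cell protease signal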
Summary of the method: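 Human lymphoblastoid line LYMP1-003 in complete culture medium, treated 16 hr with titrated compounds. Viable cells quantified via cell-permeant GF-AFC substrate fluorescence; AC50 derived by Hill fitting.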

[10] = Cell Viability - LYMP1-003 - Assay at 24 hr (AID 963)
Summary of the method: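 The lymphoblastoid line was treated with titrated compounds for 24 hours, and viable cell number estimated from luciferase-based ATP luminescence.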

[11] = Cell Viability - LYMP1-003 - Assay at 40 hr (AID 964); further: series mostly up to about 92 µM; nearly all actives have a fitted effect of over 60% in size
Summary of the method: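 Acute toxicity is scored as a concentration-dependent loss of intracellular ATP in LYMP1-003 cells (2500/well, complete medium) after 40 hr at 37 C, measured by CellTiter-Glo luminescence; AC50 values derive from standard Hill modelling.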

[12] = Cell Viability - LYMP2-003 (AID 965);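 further: cells exposed to compounds for 24 h before reading; nearly all actives have a fitted effect of over 50% in size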
Summary of the method: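 CellTiter-Glo luminescence quantified ATP loss after 24 h compound treatment of LYMP2-003 lymphoblastoid cells at 37 C. Titration series were fitted with the standard Hill equation to give AC50.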

[13] = Cell Viability - LYMP2-005 (AID 967); further: series mostly up to about 92 µM
Summary of the method: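 LYMP2-005 human lymphoblastoid cells (2500/well) were treated with compounds for 24 h at 37 C. Intracellular ATP was then measured by CellTiter-Glo luminescence after 30 min at room temperature. AC50 values came from Hill-equation fits of qHTS concentration-response data.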

[14] = Cell Viability - LYMP2-009 (AID 968); further: series mostly up to about 92 µM; nearly all actives have a fitted effect of over 55% in size
[15] = Cell Viability - LYMP2-011 (AID 969); further: nearly all actives have a fitted effect of over 60% in size
Summary of the method: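 Cells seeded at 2500 per well rest 5 hr before compound addition, then incubate 24 hr at 37 C. CellTiter-Glo reagent is added for 30 min at room temperature before luminescence detection.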

[16] = Cell Viability - LYMP2-013 (AID 970); further: series mostly up to about 92 µM; nearly all actives have a fitted effect of over 55% in size
Summary of the method: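 In complete culture medium, human lymphoblastoid cells were dosed for 24 hr at 37 C, with tetraoctylammonium bromide (6.4pM to 92 uM) as positive control. Viability reflects luciferase-based ATP signal; AC50 derived from concentration-response curves.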

[17] = Cell Viability - LYMP2-015 (AID 971); further: nearly all actives have a fitted effect of over 55% in size
Summary of the method: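 AC50 values reflect Hill-model fits of ATP-based luminescence (CellTiter-Glo) from a human lymphoblastoid line, 2500 cells/well, treated 24 hr at 37 C.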

[18] = Cell Viability - LYMP2-017 (AID 972); further: series mostly up to about 92 µM; nearly all actives have a fitted effect of over 55% in size
Summary of the method: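 In this qHTS format, lymphoblastoid cells in complete medium receive test compound for a day at 37 C before ATP content is quantified by luciferase luminescence. Reported AC50 figures come from standard Hill-equation curve fitting.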

[19] = Cell Viability - LYMP2-019 (AID 973); further: nearly all actives have a fitted effect of over 55% in size
Summary of the method: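 AC50 values come from Hill-equation modelling of qHTS concentration-response curves, where viability is measured as luciferase-based ATP luminescence in the lymphoblastoid line after 24 hr compound exposure in complete culture medium.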

[20] = Cell Viability - LYMP2-021 (AID 974)
Summary of the method: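 In qHTS format, compounds are tested against 2500 lymphoblastoid cells per well for 24 h; viable cell number is inferred from ATP-driven luciferase light, and Hill-equation fitting yields AC50 values.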

[21] = Cell Viability - LYMP2-023 (AID 975)
Summary of the method: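 In this qHTS, ATP-based luciferase luminescence (CellTiter-Glo) is quantified in human lymphoblastoid cells after 24 hr compound treatment at 37 C; tetraoctylammonium bromide serves as positive control. Concentration-response curves are Hill-fitted to give AC50.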

[22] = Cell Viability - LYMP2-025 (AID 976); further: series mostly up to about 92 µM
Summary of the method: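 Luminescent ATP readout after 24 hr treatment of a human lymphoblastoid line (LYMP2-025, 2500 cells/well, 37 C). Reagent developed 30 min at room temperature; AC50 fitted with the Hill equation.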

[23] = Cell Viability - LYMP2-002 (AID 977); further: series mostly up to about 92 µM
Summary of the method: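 Human lymphoblastoid cells (2500/well) in complete medium were preincubated 5 hr at 37 C, then exposed to compounds for 24 hr at 37 C. Intracellular ATP was read by CellTiter-Glo luminescence; AC50 came from Hill-equation concentration-response fits.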

Measured: Potency

CC1=C2[C@H](/C=C(\C)C(=O)O)CC[C@@H](C)[C@H]2CC1
inactive: [1] | [2] | [3] | [4] | [5] | [6] | [7] | [8] | [9] | [10] | [11] | [12] | [13] | [14] | [15] | [16] | [17] | [18] | [19] | [20] | [21] | [22] | [23]
